Results on 98 compounds are retold here after the supplement of paper PMC12340641.

The full ranking holds about 1,000 compounds; the median of “relative growth in counter assay (no AraC = 100%, AraC + DMSO = 0%)” is about -1.1, and the highest 2% start at about 20. The sample holds the highest values, similar compounds and a random draw of the others, so the mix is not that of the screen.

The test system of the test is HEK293FT dCK*-only. Kind of test: relative growth in counter assay (no AraC = 100%, AraC + DMSO = 0%); higher = more growth rescue independent of IKZF1. The conditions noted are these: compound concentration: 5 uM; AraC concentration: 0.3 uM; overnight pretreatment + 4 days AraC. As for the experimental part:
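Growth recovery screen of the molecular-glue-like (Specs) library. HEK293FT cells expressing a dCK*-IKZF1 fusion (primary) or dCK* alone (counter) were pretreated overnight with compound at 5 uM, then given 0.3 uM AraC for 4 days. Hoechst nuclei were counted by imaging. Primary: normalised to pomalidomide (100%) and DMSO (0%), mean of 2 replicates. Counter: normalised to no-AraC (100%) and AraC+DMSO (0%), single replicate.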
As to `CC(C)c1ccc(OCC(=O)Nc2ccc(S(=O)(=O)Nc3ccccn3)cc2)cc1`, the “relative growth in counter assay” value is 4.55%. Consider `NC(=O)CN1CCCCC1c1csc(Nc2ccccn2)n1` (stereo not drawn), for which the “relative growth in counter assay” value is 8.38%. Under `O=S(=O)(Cc1ccccc1)Nc1ccc(S(=O)(=O)Nc2ncccn2)cc1` stands 5.8%; under `Cc1ccnc(NS(=O)(=O)c2ccc(NC(=O)c3ccco3)cc2)n1`, 3.62%; under `COc1cc(NS(=O)(=O)c2ccc(Nc3nc(-c4c(C)nc5ncccn45)cs3)cc2)nc(OC)n1`, 2.39%. With `Cc1cc(NS(=O)(=O)c2ccc(NC(=O)COc3ccc(C(C)C)cc3)cc2)nc(C)n1`, the “relative growth in counter assay” value is -0.57%. Take `CC1(C)C=C(CC(=O)N2CCOC(c3cccc(Nc4nccs4)n3)C2)CC(C)(C)N1` (stereo not drawn): the “relative growth in counter assay” value was found to be 6.81%. Under `O=C(NCc1cnc(Nc2cccc(C3CCN(C(=O)C4CCCCC4)CC3)n2)s1)c1cccc(F)c1` stands -9.34%. The same measure for `Cn1nccc1/C=C/C(=O)N1CCCC(c2csc(Nc3ccccn3)n2)C1` (stereo not drawn): 29%. Under `Cc1ccnc(NS(=O)(=O)c2ccc(NC(=O)c3ccc(-c4ccccc4)cc3)cc2)n1` stands 0.76%; under `Cc1cnc(Nc2cccc(C3CN(C(=O)C4CC4c4ccc(Cl)cc4)CCO3)n2)s1` (stereo not drawn), 28.7%.

For `Cc1nc(Nc2cccc(C3CN(C(=O)c4cn5cccc(C)c5n4)CCO3)n2)sc1C` (stereo not drawn), the “relative growth in counter assay” value came out at 2.16%. Under `Cc1ccnc(Nc2nc(-c3sc(NC(=O)c4ccccc4)nc3C)cs2)c1` stands 68.2%; under `Cc1noc(CCC(=O)N2CCOC(c3cccc(Nc4nc(C)c(C)s4)n3)C2)n1` (stereo not drawn), 5.54%; under `CCCc1cnc(Nc2cccc(C3CCN(C(=O)C(C)(C)NC(=O)COC)CC3)n2)s1`, -2.68%. As to `Cc1cnc(NC(=O)CN2CCC(c3cccc(Nc4nc(C)c(C)s4)n3)CC2)s1`, the “relative growth in counter assay” value is 24.2%. The same measure for `O=C(/C=C/c1ccco1)N1CCCC(c2csc(Nc3ccccn3)n2)C1` (stereo not drawn): 11.1%; for `Cc1cc(C)nc(SCC(=O)Nc2ccc(S(=O)(=O)Nc3ncccn3)cc2)n1`: 19.9%. `CC(=O)N1CCCC1c1csc(Nc2ccccn2)n1` (stereo not drawn): the “relative growth in counter assay” value amounted to 6.68%.

Turning to `Cc1cnc(Nc2cccc(C3CN(C(=O)COc4ccccc4)CCO3)n2)s1` (stereo not drawn), the “relative growth in counter assay” value was -9.61%.

For `O=C(CS(=O)(=O)c1ccccc1)Nc1ccc(S(=O)(=O)Nc2ncccn2)cc1`, the “relative growth in counter assay” value worked out at 8.67%. Under `CC(=O)Nc1ccc(S(=O)(=O)Nc2ncccn2)cc1` stands -1.98%; under `Cc1csc(Nc2cccc(CC3CCN(CC(=O)N(C)C)CC3)n2)n1`, 7.9%; under `CCCOc1ccccc1C(=O)Nc1ccc(S(=O)(=O)Nc2nc(C)cc(C)n2)cc1`, 2.83%. Under `CC(C)(C)CC(=O)Nc1ccc(S(=O)(=O)Nc2ncccn2)cc1` stands -0.2%. Under `CC(=O)N1CCC(c2csc(Nc3ccc(F)cn3)n2)CC1` stands 4.68%; under `CC(=O)N1CCCC1c1cccc(Nc2nc(C)cs2)n1` (stereo not drawn), -5.77%; under `Cc1cccc(OCC(=O)Nc2ccc(S(=O)(=O)Nc3nc(C)cc(C)n3)cc2)c1`, -12%.

With `Cc1csc(Nc2cccc(C3CCCN3C(=O)c3ccc4c(c3)CCCN4C)n2)n1` (stereo not drawn), the “relative growth in counter assay” value was 13.3%. As to `COc1ccc(CCC(=O)N2CCOC(c3cccc(Nc4nc(C)cs4)n3)C2)cc1` (stereo not drawn), the “relative growth in counter assay” value turned out to be 19.5%. Under `Cc1ccc(S(=O)(=O)Nc2ccc(S(=O)(=O)Nc3nccc(C)n3)cc2)cc1` stands -5.66%; under `Cc1ccc(C)c(OCCCC(=O)Nc2ccc(S(=O)(=O)Nc3ncccn3)cc2)c1`, -2.63%. For the compound `Cc1cc(NS(=O)(=O)c2ccc(NC(=O)c3ccccc3)cc2)nc(C)n1`, the “relative growth in counter assay” value was 0.4%. The same measure for `Cc1ccnc(NS(=O)(=O)c2ccc(NC(=O)Cc3c(F)cccc3Cl)cc2)n1`: 10%; for `O=C(C1CNCCO1)N1CCC(c2cccc(Nc3ncc(-c4ccccc4)s3)n2)CC1` (stereo not drawn): 1.14%; for `O=C(CC(c1ccccc1)c1ccccc1)Nc1ccc(S(=O)(=O)Nc2ncccn2)cc1`: -1.59%.

On to `COc1cc(NS(=O)(=O)c2ccc(NC(=O)c3ccc([N+](=O)[O-])cc3)cc2)nc(OC)n1`, for which the “relative growth in counter assay” value was 4.43%. Consider `CCOCC(=O)Nc1ccc(S(=O)(=O)Nc2ncccn2)cc1`, for which the “relative growth in counter assay” value was -2.18%.

Turning to `CC(=O)Nc1ccc(S(=O)(=O)Nc2nc(C)cc(C)n2)cc1`, the “relative growth in counter assay” value came out at -0.14%. In the case of `COc1cc2c(cc1CCC(=O)N1CCCC1c1cccc(Nc3nccs3)n1)CCC2` (stereo not drawn), the “relative growth in counter assay” value came out at -3.49%. Consider `CC(C)C(=O)N1CCCC1c1csc(Nc2ccccn2)n1` (stereo not drawn), for which the “relative growth in counter assay” value worked out at 6.43%.

On to `CCC(Oc1ccccc1)C(=O)Nc1ccc(S(=O)(=O)Nc2nc(C)cc(C)n2)cc1` (stereo not drawn), for which the “relative growth in counter assay” value is -3.58%. The same measure for `COc1cc(NS(=O)(=O)c2ccc(NC(=O)/C=C/C(=O)O)cc2)nc(OC)n1`: 2.31%; for `O=C(CN1C(=O)c2ccccc2C1=O)Nc1ccc(S(=O)(=O)Nc2ncccn2)cc1`: -1.34%; for `COc1cccc(CC(=O)N2CCC(c3cccc(Nc4nc(C)c(C)s4)n3)CC2)c1`: 2.52%.

For the compound `COc1ccc(CCC(=O)N2CCOC(c3cccc(Nc4ncc(C)s4)n3)C2)cc1` (stereo not drawn), the “relative growth in counter assay” value is 9.66%. With `Cc1csc(Nc2cccc(C3CN(C(=O)CCc4nc(C)no4)CCO3)n2)n1` (stereo not drawn), the “relative growth in counter assay” value turned out to be 4.72%. The same measure for `Cc1ccc(Nc2nc(-c3sc(NC(=O)c4ccccc4)nc3C)cs2)nc1`: 74.3%. Under `Cc1cnc(Nc2cccc(C3CN(C(=O)CCOc4cccc(F)c4)CCO3)n2)s1` (stereo not drawn) stands 19.7%; under `Cc1csc(Nc2cccc(C3CN(C(=O)Cn4nc(C)ccc4=O)CCO3)n2)n1` (stereo not drawn), -2.02%; under `Cc1cnc(NC(=O)CN2CCC(c3cccc(Nc4ncc(C)s4)n3)CC2)s1`, -16.5%. In the case of `CCC(Oc1ccccc1)C(=O)Nc1ccc(S(=O)(=O)Nc2ncccn2)cc1` (stereo not drawn), the “relative growth in counter assay” value stood at 27.4%. The same measure for `CCCc1cnc(Nc2cccc(C3CN(C(=O)C4CCCCC4)CCO3)n2)s1` (stereo not drawn): -12.3%. Under `COc1nccnc1NS(=O)(=O)c1ccc(NC(=S)NC(=O)/C=C/c2cccs2)cc1` stands 8.21%. `CC(C)(N)C(=O)N1CCC(c2cccc(Nc3ncc(-c4cccnc4)s3)n2)CC1`: the “relative growth in counter assay” value is -23.8%. Under `Cc1ccc(C(C)(C)C(=O)N2CCCC2c2cccc(Nc3ncc(C)s3)n2)cc1` (stereo not drawn) stands -21%; under `COc1ccc(NC(=O)CN2CCC(c3cccc(Nc4nc(C)cs4)n3)CC2)cc1`, 13.8%; under `COCC(C)NC(=O)CN1CCC(c2cccc(Nc3ncc(C)s3)n2)CC1` (stereo not drawn), -1.08%. Under `CC(=O)Nc1cccc(-c2csc(Nc3cccc(C)n3)n2)c1` stands 5.94%; under `CNC(=O)C(c1cccc(Nc2ncc(C)s2)n1)C1CCN(C(=O)c2cccc(Cl)c2F)CC1` (stereo not drawn), -0.24%. As to `CC(=O)N1CCCC(c2csc(Nc3ccc(C)cn3)n2)C1` (stereo not drawn), the “relative growth in counter assay” value is 2.06%. On to `Cc1cc(C)nc(NS(=O)(=O)c2ccc(NC(=O)CSc3nccn3C)cc2)n1`, for which the “relative growth in counter assay” value was 2.1%. As to `COc1ccc(N2C(=O)c3ccc(Oc4ccccc4)cc3C2=O)cc1`, the “relative growth in counter assay” value is -22.4%.

For `O=S(=O)(Nc1ncccn1)c1ccc(-n2cnnn2)cc1`, the “relative growth in counter assay” value is -1.47%. Under `Cc1cnc(Nc2cccc(C3CN(C(=O)C4CCCC(C)C4)CCO3)n2)s1` (stereo not drawn) stands -12.6%; under `CC(C)c1cnc(Nc2cccc(C3CCN(C(=O)C4CCCCC4)CC3)n2)s1`, 11%. The same measure for `Cc1cc(NS(=O)(=O)c2ccc(NC(=O)c3cc4ccccc4o3)cc2)nc(C)n1`: -3.17%. The same measure for `COc1cccc(OC)c1C(=O)Nc1ccc(S(=O)(=O)Nc2nccc(C)n2)cc1`: -1.58%; for `NCC(=O)N1CCC(c2cccc(Nc3ncc(Cl)s3)n2)CC1`: -23.9%; for `O=C(CO)N1CCC(c2cccc(Nc3ncc(-c4ccccc4)s3)n2)CC1`: -21.4%. Turning to `CC(C)(C)C(=O)N1CCC(Cc2ccc(Nc3ncc(-c4ccc(F)cc4)s3)nc2)CC1`, the “relative growth in counter assay” value was 12.2%. Consider `CC(=O)N1CCC(Cc2cccc(Nc3nc(C)cs3)n2)CC1`, for which the “relative growth in counter assay” value is 24.3%. Under `O=C(O)CCCCCNc1cccc2c1C(=O)N(C1CCC(=O)NC1=O)C2=O` (stereo not drawn) stands 1.33%; under `O=C(/C=C/c1ccccc1)N1CCCC(c2csc(Nc3ccccn3)n2)C1` (stereo not drawn), 34.8%; under `CC(C)(N)C(=O)N1CCC(c2cccc(Nc3ncc(CC(F)(F)F)s3)n2)CC1`, -21.1%. Under `CC1CCc2cc(F)ccc2N1C(=O)CSc1nnc2c(n1)[nH]c1ccccc12` (stereo not drawn) stands 6.61%. The same measure for `COC(=O)C(c1cccc(Nc2ncc(C)s2)n1)C1CCN(C(=O)C2(NC(=O)OC(C)(C)C)CCCCC2)CC1` (stereo not drawn): 9.03%; for `COc1ccc2[nH]c3nc(SCC(=O)Nc4cccc(F)c4)nnc3c2c1`: -13.9%. In the case of `Cc1cc(C)nc(NS(=O)(=O)c2ccc(NC(=O)C(C)C)cc2)n1`, the “relative growth in counter assay” value is 2.66%. Under `COc1ccc(C(=O)Nc2ccc(S(=O)(=O)Nc3ccccn3)cc2)cc1OC` stands 2.76%; under `CC(=O)Nc1ccc(S(=O)(=O)Nc2ccccn2)cc1`, -7.51%.

`O=C(CSc1nnc2c(n1)[nH]c1ccc(Cl)cc12)Nc1ccc(Cl)cc1`: the “relative growth in counter assay” value is 3.64%. The same measure for `COCC(=O)N1CCCC1c1cccc(Nc2ncc(C)s2)n1` (stereo not drawn): 0.29%. The same measure for `O=C(Nc1ccc(S(=O)(=O)Nc2ncccn2)cc1)c1ccccc1Br`: -0.83%; for `Cc1cnc(Nc2cccc(C(CO)C3CCN(C(=O)c4cccc(Cl)c4F)CC3)n2)s1` (stereo not drawn): -1.22%. Under `Cc1nc(Nc2cccc(C3CCCN3C(=O)c3cc4ccc(F)cc4[nH]3)n2)sc1C` (stereo not drawn) stands 9.01%; under `COc1cccc(C(=O)Nc2ccc(S(=O)(=O)Nc3ncccn3)cc2)c1`, -5%; under `O=C(C1CCCCC1)N1CCOC(c2cccc(Nc3ncc(Cc4ccc(F)cc4)s3)n2)C1` (stereo not drawn), -1.26%.

Regarding `CCC(C)C(=O)Nc1ccc(S(=O)(=O)Nc2nccc(C)n2)cc1` (stereo not drawn), the “relative growth in counter assay” value was -7.22%.

On to `CCCc1cnc(Nc2cccc(C3CCN(C(=O)C4CCCCC4)CC3)n2)s1`, for which the “relative growth in counter assay” value was -19.4%. Under `NC(=O)CN1CCC(Cc2cccc(Nc3nccs3)n2)CC1` stands -23.2%. In the case of `Cc1cc(C)nc(NS(=O)(=O)c2ccc(NC(=O)CSc3nc(C)cc(C)n3)cc2)n1`, the “relative growth in counter assay” value was -6.83%. Under `COc1cccc(C(=O)Nc2ccc(S(=O)(=O)Nc3cc(C)nc(C)n3)cc2)c1` stands 0.7%; under `Cc1cnc(Nc2cccc(C3CCN(C(=O)C4CCC(=O)N4)CC3)n2)s1` (stereo not drawn), -24.6%; under `COc1ccc(Br)cc1/C=N/NS(=O)(=O)c1ccccc1`, -21.2%. As to `CCCC(=O)Nc1ccc(S(=O)(=O)Nc2nc(C)cc(C)n2)cc1`, the “relative growth in counter assay” value is -9.14%. The same measure for `Cc1cc(C)cc(OCC(=O)Nc2ccc(S(=O)(=O)Nc3cc(C)nc(C)n3)cc2)c1`: 7.68%; for `COCC(=O)N1CCOC(c2cccc(Nc3nc(C)cs3)n2)C1` (stereo not drawn): 2.47%.
